Reference: PubChem BioAssay (Tox21)
Records with an inconclusive call do not appear. A number with no mark means an inactive call. Calls of active or inactive are those of the source. Calls come from the whole dose curve; as a rule, active = well fitted activation curve with a large enough effect in the repeat runs; inconclusive = weak or mixed curves; inactive = no such curve, though single readings can be large or run the other way.

The compounds below were run against Aryl hydrocarbon receptor (Homo sapiens) (UniProt P35869) (assay: qHTS assay to identify small molecule that activate the aryl hydrocarbon receptor (AhR) signaling pathway (AID 743085; note: nearly all actives have a fitted effect of over 15% in size;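 for activation: HG2L7.5c1 human HepG2 liver cells with stably integrated DRE-driven firefly reporter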)). Settings: HepG2 AhR-luc (HG2L7.5c1), luciferase, 24 h; series mostly up to 70.3 µM; activation: at the top concentration.
Chain of Aryl hydrocarbon receptor (Homo sapiens) (P35869 whole entry, looked up): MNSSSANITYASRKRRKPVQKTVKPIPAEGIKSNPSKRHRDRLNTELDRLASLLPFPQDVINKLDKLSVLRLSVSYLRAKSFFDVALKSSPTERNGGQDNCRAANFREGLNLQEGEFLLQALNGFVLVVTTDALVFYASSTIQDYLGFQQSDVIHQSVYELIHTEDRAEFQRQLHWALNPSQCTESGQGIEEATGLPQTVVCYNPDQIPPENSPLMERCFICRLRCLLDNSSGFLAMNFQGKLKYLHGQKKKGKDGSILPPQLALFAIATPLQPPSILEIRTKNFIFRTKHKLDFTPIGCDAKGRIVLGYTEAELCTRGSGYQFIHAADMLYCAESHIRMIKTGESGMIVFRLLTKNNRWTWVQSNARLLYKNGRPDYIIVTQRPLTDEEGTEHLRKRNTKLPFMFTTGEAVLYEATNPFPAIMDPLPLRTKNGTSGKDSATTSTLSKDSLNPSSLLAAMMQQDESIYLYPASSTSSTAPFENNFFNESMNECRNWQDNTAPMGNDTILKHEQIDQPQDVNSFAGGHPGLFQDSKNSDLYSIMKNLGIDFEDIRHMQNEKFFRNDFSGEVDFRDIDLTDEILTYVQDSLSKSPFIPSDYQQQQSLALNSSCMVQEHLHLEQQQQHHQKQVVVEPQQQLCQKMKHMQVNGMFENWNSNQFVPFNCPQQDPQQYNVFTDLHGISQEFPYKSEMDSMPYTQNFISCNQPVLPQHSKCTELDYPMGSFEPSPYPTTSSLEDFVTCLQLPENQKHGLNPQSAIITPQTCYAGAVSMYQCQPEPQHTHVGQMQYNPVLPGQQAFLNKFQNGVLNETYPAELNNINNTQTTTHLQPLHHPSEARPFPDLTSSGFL
How it was run: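 Luminescence read-out: ONE-Glo reagent, 30 min at room temperature, in HG2L7.5c1 HepG2 reporter cells treated 24 h at 37C. Viability was measured beforehand by CellTiter-Fluor fluorescence after 30 min at 37C.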
% is set by controls: 0 for no effect and ±100 for the full control effect; potency is the fitted concentration of half-maximal effect.

Compound | activation | Potency
O=C(CCCN1CCC(C(=O)c2ccc(F)cc2)CC1)c1ccc(F)cc1 | 0.421% | –
CN1CCCC(CN2c3ccccc3Sc3ccccc32)C1 (configuration not stated) | -3.46% | –
CC(=O)Nc1ccc(NC(=S)NC(=O)c2ccc(C(C)(C)C)cc2)cc1 | – | 1.5 µM (active)
C[C@]12CC[C@@H]3c4ccc(O)cc4CC[C@H]3[C@@H]1CC[C@@H]2OP(=O)(O)O | 2.54% | –
CC1(C)[C@@H]2CC[C@@]1(C)[C@H](OC(=O)CSC#N)C2 | -0.749% | –
C=C[C@]1(C)C[C@@H](OC(=O)CSC(C)(C)CNC(=O)[C@H](N)C(C)C)[C@]2(C)[C@H](C)CC[C@]3(CCC(=O)[C@H]32)[C@@H](C)[C@@H]1O | 5% | –
CN(C)CC/C=C1/c2ccccc2CSc2ccccc21 | -1.93% [at 32.5 µM] | –
CN1[C@@H]2CC[C@H]1CC(OC(c1ccccc1)c1ccccc1)C2 (some centres not stated) | – | inactive
CCN(CC)Cc1cc(Nc2ccnc3cc(Cl)ccc23)ccc1O | 0.145% [at 32.5 µM] | –
O=C1CSC2(CCN(CCCN3c4ccccc4Sc4ccc(Cl)cc43)CC2)N1 | – | 13.3 µM (active)
S=C1SCN(Cc2ccccc2)CN1Cc1ccccc1 | 2.95% | –
Cc1nc(NS(=O)(=O)c2ccc(N)cc2)nc(C)c1Br | 4.41% | –
CCN(CC)CCOc1ccc(-c2nc3cc(Cl)ccc3s2)cc1 | – | 8.41 µM (active)
CN(C)CCCN1c2ccccc2C(C)(C)c2ccccc21 | -0.0594% | –
C[C@]12C=CC(=O)N[C@@H]1CC[C@@H]1[C@@H]2CC[C@]2(C)[C@@H](C(=O)Nc3cc(C(F)(F)F)ccc3C(F)(F)F)CC[C@@H]12 | 0.239% | –
CC1(C)S[C@@H]2[C@H](NC(=O)C(C(=O)O)c3ccsc3)C(=O)N2[C@H]1C(=O)O (some centres not stated) | 0.104% | –
N#Cc1ccc2c(c1)N(CCCN1CCC(O)CC1)c1ccccc1S2 | 6.4% | –
CCc1ccc2c(c1)N(CC(C)CN(C)C)c1ccccc1S2 (configuration not stated) | 4.75% | –
CN1CCC(CN2c3ccccc3Sc3ccccc32)C1 (configuration not stated) | 0.14% | –
O=C(O)c1c(Cl)c(Cl)c(Cl)c(Cl)c1-c1c2cc(I)c(=O)c(I)c-2oc2c(I)c(O)c(I)cc12 | – | 6.68 µM (active)
C=C1C(=C/C=C2\CCC[C@]3(C)[C@@H]([C@H](C)CCCC(C)(C)O)CC[C@@H]23)C[C@@H](O)C[C@@H]1O | – | 10.6 µM (active)
C=CCNC1=C2C[C@@H](C)C[C@H](OC)[C@H](O)[C@@H](C)/C=C(\C)[C@H](OC(N)=O)[C@@H](OC)/C=C\C=C(/C)C(=O)NC(=CC1=O)C2=O | -4.49% | –
CC(C)(C)NC[C@H](O)COc1ccccc1C1CCCC1 | 1.55% [at 32.5 µM] | –
Nc1ncnc2c1ncn2[C@@H]1O[C@H](COP(=O)(O)OP(=O)(O)OP(=O)(O)O)[C@@H](O)[C@H]1O | -0.106% | –
O=C1C(=O)c2ncccc2-c2cccnc21 | – | 6.68 µM (active)
OCCN1CCN(CC/C=C2/c3ccccc3Sc3ccc(Cl)cc32)CC1 | -0.516% [at 32.5 µM] | –
O=c1oc2cc(O)ccc2s1 | 1.41% | –
